Records with an inconclusive call do not appear. Activity calls are given as the source filed them. The call rests on the fitted dose curve; in most records, active means well fitted inhibition curve with a large enough effect; inconclusive means small, poorly fitted or top-dose-only effect; inactive means flat fitted curve, though single readings scatter.

Test system in the first test: not listed separately
Briefly: qHTS Assay for Lipid Storage Modulators (AID 1519). To be noted: Drosophila S3 cells, BODIPY lipid droplet/cell ratio, laser cytometry; measured here: lipid channel max response; cells loaded with oleic acid. In outline:
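Cells seeded at 5,000 per well were treated with compounds over a concentration series and loaded with oleic acid (400 uM, as added). Lipid droplet fluorescence (488 nm excitation, 500-530 nm channel) was read by laser-scanning cytometry and normalized to 20 uM Triacsin C.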
Consider `CN(C)c1ncnc2ccc(-c3cccnc3)cc12`, for which the max response was determined as 7.15%.
The same measure, in the same setting: the value for `Cc1noc(C)c1-c1ccc2ncnc(N(C)C)c2c1` was 20.5%; that for `Cn1c(=O)c(-c2ccc(Cl)cc2)nc2cnc(Nc3ccccc3)nc21` was -1.32%; that for `CN1CCN(c2ncc3nc(-c4ccc(Cl)cc4)c(=O)n(Cc4cccs4)c3n2)CC1` was 16.2%.
The same measure, in the same setting: in the case of `CN1CCN(c2cc(-c3ccoc3)ncn2)CC1` it was 27.8%; in that of `COCCNc1nc(-c2ccccc2OC)nc2ccccc12`, 15.6%.
The same measure, in the same setting: the value for `CN(Cc1ccco1)c1ncncc1-c1cccc(C#N)c1` was 17.8%; that for `Cc1nc2cnc(N3CCN(C)CC3)nc2n(CCC#N)c1=O` was 9.36%; that for `COc1ccc(Oc2ncc3nc(C)c(=O)n(Cc4cccc(OC)c4)c3n2)cc1` was 8.3%.
`COCCn1c(=O)c(-c2ccc(Cl)cc2)nc2cnc(Oc3cccc(Cl)c3)nc21`: the max response amounted to 25.5%.

In the next test the target is Dual specificity protein kinase CLK4 (Homo sapiens) (UniProt Q9HAZ1). Briefly: qHTS Assay for Inhibitors of CDC-like Kinase 4 (Kinase-Glo Assay) (AID 1770). Further: nearly all actives have a fitted effect of over 65% in size. Further: potency means the concentration at half of the fitted maximal effect. On activity, negative = inhibition: on the % scale 0 is the no-effect control and ±100 the full control effect. Particulars: recombinant Clk4, Kinase-Glo ATP depletion luminescence; series mostly up to 66.7 µM; activity, negative = inhibition: at the top concentration. In outline: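 Inhibition was judged from remaining ATP, measured by Ultra-Glo luciferase bioluminescence after Clk4 (25 nM) had acted on RS peptide at 1 uM ATP for 4.5 hours, room temperature.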
Dual specificity protein kinase CLK4 (Homo sapiens), sequence (Q9HAZ1 whole entry, looked up): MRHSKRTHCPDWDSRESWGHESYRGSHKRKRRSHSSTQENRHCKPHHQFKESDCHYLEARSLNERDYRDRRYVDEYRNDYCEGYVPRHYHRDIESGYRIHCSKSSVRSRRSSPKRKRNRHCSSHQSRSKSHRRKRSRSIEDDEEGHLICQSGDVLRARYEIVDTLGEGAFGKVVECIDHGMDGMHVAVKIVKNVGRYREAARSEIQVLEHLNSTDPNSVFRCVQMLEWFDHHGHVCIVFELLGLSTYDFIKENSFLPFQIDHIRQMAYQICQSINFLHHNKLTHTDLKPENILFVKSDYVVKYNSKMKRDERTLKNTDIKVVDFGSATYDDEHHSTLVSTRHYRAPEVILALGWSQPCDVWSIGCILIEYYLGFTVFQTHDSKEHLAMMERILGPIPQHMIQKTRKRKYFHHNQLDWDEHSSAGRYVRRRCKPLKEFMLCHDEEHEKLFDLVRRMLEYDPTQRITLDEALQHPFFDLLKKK
Background: Quantitative high-throughput screening tests each substance at several concentrations.
As for `Cc1nc2cnc(N3CCOCC3)nc2n(C[C@H]2CCCO2)c1=O`, the “activity, negative = inhibition” value was -8.57% (inactive).
Take `CN(C)Cc1ccccc1-c1nc(NCc2cccs2)c2ccccc2n1`: the “activity, negative = inhibition” value was -3.45% (inactive).
Regarding `CN(C)c1ncc2nc(-c3ccccc3)c(=O)n(-c3ccccc3)c2n1`, the “activity, negative = inhibition” value is -8.51% (inactive).
On the same count and under the same terms, the value for `N#Cc1cccc(-c2nc3cnc(N4CCOCC4)nc3n(C[C@H]3CCCO3)c2=O)c1` was 0.929% (inactive); that for `COc1ccc(-c2nc3cnc(Nc4cccc(OC)c4)nc3n(C3CC3)c2=O)cc1` was -26.5% (inactive).
The same measure, in the same setting: the value for `CN(C)c1ncc2nc(-c3cn(C)c4ccccc34)c(=O)n(C[C@H]3CCCO3)c2n1` was -0.667% (inactive).
Still for that read-out and setting: the value for `CN(C)c1ncc2nc(-c3ccc(F)cc3)c(=O)n(C[C@H]3CCCO3)c2n1` was -3.87% (inactive).
Consider `CN(C)c1ccc(-c2cc(Nc3ccc(F)cc3)ncn2)cc1`, for which the Potency is 11.2 µM (active).
Consider `COc1ncc2nc(C)c(=O)n(C3CC3)c2n1`, for which the “activity, negative = inhibition” value was -18.4% (inactive).
Still for that read-out and setting: the value for `CN(C)Cc1ccccc1-c1cc(N(C)Cc2ccco2)ncn1` was -2.01% (inactive); that for `CN(Cc1ccco1)c1ncncc1-c1ccccc1Cl` was -9.27% (inactive); that for `CN1CCN(c2ncc3ncc(=O)n(C[C@H]4CCCO4)c3n2)CC1` was -9.46% (inactive).
On the same count and under the same terms, the value for `CN1CCN(c2ncc3nc(-c4cc(F)cc(F)c4)c(=O)n(C4CC4)c3n2)CC1` was -21.5% (inactive); that for `COCCn1c(=O)c(C)nc2cnc(Oc3ccc(OC)cc3)nc21` was -2.91% (inactive).
The same measure, in the same setting: in the case of `CN(Cc1ccco1)c1ncncc1-c1ccoc1` it was -13.7% (inactive); in that of `CCNc1ncc2nc(-c3cn(C)c4ccccc34)c(=O)n(Cc3cccc(OC)c3)c2n1`, -22.1% (inactive); in that of `c1ccc(Nc2cc(-c3ccoc3)ncn2)cc1`, -19% (inactive).
On to `Cn1c(=O)c(-c2cccs2)nc2cnc(OCc3ccccc3)nc21`, for which the “activity, negative = inhibition” value was 0.158% (inactive).
On the same count and under the same terms, in the case of `FC(F)(F)c1ccccc1-c1cc(NCc2ccccc2)ncn1` it was -16.8% (inactive); in that of `Cc1nc2cnc(N(C)C)nc2n(C[C@H]2CCCO2)c1=O`, -11.4% (inactive); in that of `O=c1c(CCc2ccccc2)nc2cnc(N3CCOCC3)nc2n1Cc1cccs1`, -0.244% (inactive).
Same read-out and setting: the value for `Cn1c(=O)c(-c2cc(F)cc(F)c2)nc2cnc(N3CCOCC3)nc21` was -1.12% (inactive).
Turning to `O=c1cnc2cnc(N3CCOCC3)nc2n1CCc1ccccc1`, the Potency was 7.08 µM (active).
As to `Cc1ccccc1-c1cc(N(C)C)ncn1`, the “activity, negative = inhibition” value is -13.6% (inactive).
As for `CCNc1ncc2ncc(=O)n(C3CC3)c2n1`, the Potency was 14.1 µM (active).
`COCCn1c(=O)c(-c2cc(F)cc(F)c2)nc2cnc(N3CCOCC3)nc21`: the “activity, negative = inhibition” value was -2.32% (inactive).
Same read-out and setting: the value for `O=c1c(-c2ccc(F)cc2)nc2cnc(N3CCNCC3)nc2n1Cc1ccc(F)cc1` was -3.66% (inactive); that for `COc1ncc2nc(-c3ccc(F)cc3)c(=O)n(C3CC3)c2n1` was -0.996% (inactive); that for `COc1ccc(-n2c(=O)c(-c3cccs3)nc3cnc(N(C)C)nc32)cc1` was -6.52% (inactive).
The same measure, in the same setting: in the case of `Fc1ccc(Nc2ncncc2-c2ccccc2C(F)(F)F)cc1` it was -29% (inactive).
Consider `CN(C)c1ncnc2ccc(-c3cccnc3)cc12`, for which the Potency was 7.94 µM (active).
The same measure, in the same setting: the value for `Cc1noc(C)c1-c1ccc2ncnc(N(C)C)c2c1` was 7.08 µM (active).
Regarding `Cn1c(=O)c(-c2ccc(Cl)cc2)nc2cnc(Nc3ccccc3)nc21`, the “activity, negative = inhibition” value was -3.07% (inactive).
On to `CN1CCN(c2ncc3nc(-c4ccc(Cl)cc4)c(=O)n(Cc4cccs4)c3n2)CC1`, for which the “activity, negative = inhibition” value is 3.75% (inactive).
Still for that read-out and setting: in the case of `CN1CCN(c2cc(-c3ccoc3)ncn2)CC1` it was -14.4% (inactive).
On the same count and under the same terms, in the case of `COCCNc1nc(-c2ccccc2OC)nc2ccccc12` it was -13.9% (inactive); in that of `CN(Cc1ccco1)c1ncncc1-c1cccc(C#N)c1`, -9.51% (inactive).
The same measure, in the same setting: the value for `Cc1nc2cnc(N3CCN(C)CC3)nc2n(CCC#N)c1=O` was -5.14% (inactive); that for `COc1ccc(Oc2ncc3nc(C)c(=O)n(Cc4cccc(OC)c4)c3n2)cc1` was -20.6% (inactive); that for `COCCn1c(=O)c(-c2ccc(Cl)cc2)nc2cnc(Oc3cccc(Cl)c3)nc21` was -0.502% (inactive).

For the next test the target is unchanged. Briefly: qHTS Assay for Inhibitors of CDC-like Kinase 4 (ADP-Glo Assay) (AID 1771). Further: nearly all actives have a fitted effect of over 70% in size. Further: potency means the concentration at half of the fitted maximal effect. On activity change, negative = inhibition: on the % scale 0 is the no-effect control and ±100 the full control effect. To be noted: recombinant CLK4, ADP-Glo luminescence; series mostly up to 80 µM; activity change, negative = inhibition: at the top concentration. In outline:
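Compounds are pin-transferred onto substrate mix (100 uM RS peptide, 1 uM ATP), then 25 nM Clk4 is added. After 1 hr at room temperature, ADP-Glo reagent runs 45 min, detection reagent 30 min, then luminescence is read.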
For the compound `Cc1nc2cnc(N3CCOCC3)nc2n(C[C@H]2CCCO2)c1=O`, the “activity change, negative = inhibition” value is -13.1% (inactive).
Same read-out and setting: the value for `CN(C)Cc1ccccc1-c1nc(NCc2cccs2)c2ccccc2n1` was 3.13% (inactive); that for `CN(C)c1ncc2nc(-c3ccccc3)c(=O)n(-c3ccccc3)c2n1` was -0.57% (inactive); that for `N#Cc1cccc(-c2nc3cnc(N4CCOCC4)nc3n(C[C@H]3CCCO3)c2=O)c1` was 4.7% (inactive).
Same read-out and setting: in the case of `COc1ccc(-c2nc3cnc(Nc4cccc(OC)c4)nc3n(C3CC3)c2=O)cc1` it was -17.6% (inactive); in that of `CN(C)c1ncc2nc(-c3cn(C)c4ccccc34)c(=O)n(C[C@H]3CCCO3)c2n1`, -3.2% (inactive).
Still for that read-out and setting: in the case of `CN(C)c1ncc2nc(-c3ccc(F)cc3)c(=O)n(C[C@H]3CCCO3)c2n1` it was -6.29% (inactive).
Take `CN(C)c1ccc(-c2cc(Nc3ccc(F)cc3)ncn2)cc1`: the Potency was 14.1 µM (active).
In the case of `COc1ncc2nc(C)c(=O)n(C3CC3)c2n1`, the “activity change, negative = inhibition” value is -18.7% (inactive).
Same read-out and setting: the value for `CN(C)Cc1ccccc1-c1cc(N(C)Cc2ccco2)ncn1` was 5.96% (inactive).
Regarding `CN(Cc1ccco1)c1ncncc1-c1ccccc1Cl`, the “activity change, negative = inhibition” value is -14% (inactive).
Still for that read-out and setting: the value for `CN1CCN(c2ncc3ncc(=O)n(C[C@H]4CCCO4)c3n2)CC1` was -10.7% (inactive).
For the compound `CN1CCN(c2ncc3nc(-c4cc(F)cc(F)c4)c(=O)n(C4CC4)c3n2)CC1`, the “activity change, negative = inhibition” value is -26.7% (inactive).
Still for that read-out and setting: in the case of `COCCn1c(=O)c(C)nc2cnc(Oc3ccc(OC)cc3)nc21` it was -1.12% (inactive).
Still for that read-out and setting: the value for `CN(Cc1ccco1)c1ncncc1-c1ccoc1` was -11.6% (inactive).
Still for that read-out and setting: in the case of `CCNc1ncc2nc(-c3cn(C)c4ccccc34)c(=O)n(Cc3cccc(OC)c3)c2n1` it was -24% (inactive); in that of `c1ccc(Nc2cc(-c3ccoc3)ncn2)cc1`, -27.6% (inactive); in that of `Cn1c(=O)c(-c2cccs2)nc2cnc(OCc3ccccc3)nc21`, 4.16% (inactive).
As to `FC(F)(F)c1ccccc1-c1cc(NCc2ccccc2)ncn1`, the “activity change, negative = inhibition” value was -25.1% (inactive).
Still for that read-out and setting: in the case of `Cc1nc2cnc(N(C)C)nc2n(C[C@H]2CCCO2)c1=O` it was -4.5% (inactive); in that of `O=c1c(CCc2ccccc2)nc2cnc(N3CCOCC3)nc2n1Cc1cccs1`, -0.235% (inactive); in that of `Cn1c(=O)c(-c2cc(F)cc(F)c2)nc2cnc(N3CCOCC3)nc21`, 4.28% (inactive).
With `O=c1cnc2cnc(N3CCOCC3)nc2n1CCc1ccccc1`, the Potency was 7.94 µM (active).
As for `Cc1ccccc1-c1cc(N(C)C)ncn1`, the “activity change, negative = inhibition” value is -9.36% (inactive).
`CCNc1ncc2ncc(=O)n(C3CC3)c2n1`: the Potency is 11.2 µM (active).
As for `COCCn1c(=O)c(-c2cc(F)cc(F)c2)nc2cnc(N3CCOCC3)nc21`, the “activity change, negative = inhibition” value is 4.94% (inactive).
Same read-out and setting: in the case of `O=c1c(-c2ccc(F)cc2)nc2cnc(N3CCNCC3)nc2n1Cc1ccc(F)cc1` it was 1.4% (inactive).
Same read-out and setting: in the case of `COc1ncc2nc(-c3ccc(F)cc3)c(=O)n(C3CC3)c2n1` it was 15.1% (inactive); in that of `COc1ccc(-n2c(=O)c(-c3cccs3)nc3cnc(N(C)C)nc32)cc1`, -4.29% (inactive).
As for `Fc1ccc(Nc2ncncc2-c2ccccc2C(F)(F)F)cc1`, the “activity change, negative = inhibition” value is -24.6% (inactive).
Regarding `CN(C)c1ncnc2ccc(-c3cccnc3)cc12`, the Potency is 7.08 µM (active).
The same measure, in the same setting: in the case of `Cc1noc(C)c1-c1ccc2ncnc(N(C)C)c2c1` it was 4.47 µM (active).
On to `Cn1c(=O)c(-c2ccc(Cl)cc2)nc2cnc(Nc3ccccc3)nc21`, for which the “activity change, negative = inhibition” value was -3.04% (inactive).
Still for that read-out and setting: in the case of `CN1CCN(c2ncc3nc(-c4ccc(Cl)cc4)c(=O)n(Cc4cccs4)c3n2)CC1` it was 2.44% (inactive); in that of `CN1CCN(c2cc(-c3ccoc3)ncn2)CC1`, -24.2% (inactive); in that of `COCCNc1nc(-c2ccccc2OC)nc2ccccc12`, -24% (inactive).
On the same count and under the same terms, the value for `CN(Cc1ccco1)c1ncncc1-c1cccc(C#N)c1` was -5.31% (inactive); that for `Cc1nc2cnc(N3CCN(C)CC3)nc2n(CCC#N)c1=O` was -3.35% (inactive).
Still for that read-out and setting: in the case of `COc1ccc(Oc2ncc3nc(C)c(=O)n(Cc4cccc(OC)c4)c3n2)cc1` it was -17.9% (inactive); in that of `COCCn1c(=O)c(-c2ccc(Cl)cc2)nc2cnc(Oc3cccc(Cl)c3)nc21`, 3.51% (inactive).

The values above are taken from PubChem BioAssay (NCATS).
